The text below walks through data of PubChem BioAssay.

Experiment [1] can be described thus: antimalarial activity against Dd2 strain (AID 2302;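 active means growth inhibition above 50% at the single 2 µM test dose, taken to imply half-maximal potency below 2 µM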;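 further: 0% = DMSO untreated growth and 100% = chloroquine plus artemisinin killed control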). The following applies: P. falciparum Dd2 in RBCs, LDH growth readout, 72 h; at 2 µM; active compounds read high.
Experiment [2] in a line: HepG2 cytotoxicity, primary screen, cytotoxicity control for P. falciparum antimalarial project, cell-based, ATP luminescence (AID 2303;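 active means inhibition above 50%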;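 further: 0% = DMSO wells and 100% = digitonin-killed cells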). The following applies: HepG2 viability, 24-48 h, at 10 µM, active compounds read high.
The target of experiment [3] is L-lactate dehydrogenase (Plasmodium falciparum (isolate CDC / Honduras)) (UniProt Q27743). Put plainly: PfLDH activity inhibition – cell lysate, 3D7 strain, counter-screen for P. falciparum growth inhibition project (AID 2304).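 Further: 0% = vehicle and 100% = reference inhibitor.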 The following applies: P. falciparum 3D7 crude extract, LDH APAD/NBT absorbance; at 2 µM; active compounds read high.
The nature of experiment [4]: inhibition of 3D7 malaria parasite growth – strain 3D7 (AID 2306).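 Further: 0% = DMSO wells and 100% = chloroquine plus artemisinin control wells.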 The following applies: P. falciparum 3D7 erythrocytic growth, LDH absorbance, 72 h; at 2 µM; active compounds read high.
Experiment [5] addresses Calcium-dependent protein kinase 1 (Plasmodium falciparum (isolate 3D7)) (UniProt P62344). Briefly: PfCDPK1 kinase inhibitors, biochemical, TCAMS library (AID 1159585; cut-off not given, nearly all actives have IC50 up to about 0.98 µM;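 further: inhibitors leave more ATP so luminescence rises with inhibition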). The following applies: recombinant PfCDPK1, Kinase-Glo ATP depletion luminescence. (Kinase-Glo measures the ATP left after a reaction by luminescence.)
Experiment [6] has as its target Plasmodium falciparum protein kinase 6 (PK6, PF3D7_1337100) (UniProt Q8IDW1). Put plainly: PfPK6 kinase inhibitors, biochemical, TCAMS library (AID 1159586). The following applies: recombinant PfPK6, Kinase-Glo ATP depletion luminescence.
The target in experiment [7] is Protein kinase 7 (PK7), Plasmodium falciparum 3D7 (PF3D7_0213400) (UniProt Q7YTF7). Briefly: inhibition of Plasmodium PK7 catalytic activity – biochemical, TCAMS antimalarial set, Kinase-Glo luminescence (AID 1159587). The following applies: recombinant PfPK7, Kinase-Glo ATP depletion luminescence.
In experiment [8] the target is Calcium-dependent protein kinase 4 (Plasmodium falciparum (isolate 3D7)) (UniProt Q8IBS5). Put plainly: PfCDPK4 kinase inhibitors, biochemical, TCAMS library (AID 1159588; cut-off not given, nearly all actives have IC50 up to about 0.91 µM). The following applies: recombinant PfCDPK4, Kinase-Glo ATP depletion luminescence.

A number with no mark means an inactive call. For some of these results: Entries with a potency or affinity are not part of this list. Calls of active or inactive are those of the source. Unless noted, how the calls were made is not given here.

Chain of L-lactate dehydrogenase (Plasmodium falciparum (isolate CDC / Honduras)) (Q27743 whole entry, looked up): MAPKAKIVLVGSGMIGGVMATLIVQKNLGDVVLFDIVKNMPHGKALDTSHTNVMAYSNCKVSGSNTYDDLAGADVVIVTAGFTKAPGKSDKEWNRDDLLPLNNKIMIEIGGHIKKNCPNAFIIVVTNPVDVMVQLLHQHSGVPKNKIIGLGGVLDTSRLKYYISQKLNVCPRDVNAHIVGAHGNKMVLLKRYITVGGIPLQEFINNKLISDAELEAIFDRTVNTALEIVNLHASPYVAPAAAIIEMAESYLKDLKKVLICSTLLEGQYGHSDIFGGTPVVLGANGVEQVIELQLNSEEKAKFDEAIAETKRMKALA
Chain of Protein kinase 7 (PK7), Plasmodium falciparum 3D7 (PF3D7_0213400) (Q7YTF7 1-343): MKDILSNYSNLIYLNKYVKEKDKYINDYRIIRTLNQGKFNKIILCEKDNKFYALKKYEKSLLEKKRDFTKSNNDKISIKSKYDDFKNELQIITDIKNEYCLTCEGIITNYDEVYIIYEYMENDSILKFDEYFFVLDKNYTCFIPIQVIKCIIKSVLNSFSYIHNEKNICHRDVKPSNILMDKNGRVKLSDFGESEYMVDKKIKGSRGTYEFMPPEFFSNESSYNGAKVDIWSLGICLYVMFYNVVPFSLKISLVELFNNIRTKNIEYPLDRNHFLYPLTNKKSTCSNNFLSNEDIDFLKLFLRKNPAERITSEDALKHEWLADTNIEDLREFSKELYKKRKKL
Chain of Calcium-dependent protein kinase 4 (Plasmodium falciparum (isolate 3D7)) (Q8IBS5 whole entry, looked up): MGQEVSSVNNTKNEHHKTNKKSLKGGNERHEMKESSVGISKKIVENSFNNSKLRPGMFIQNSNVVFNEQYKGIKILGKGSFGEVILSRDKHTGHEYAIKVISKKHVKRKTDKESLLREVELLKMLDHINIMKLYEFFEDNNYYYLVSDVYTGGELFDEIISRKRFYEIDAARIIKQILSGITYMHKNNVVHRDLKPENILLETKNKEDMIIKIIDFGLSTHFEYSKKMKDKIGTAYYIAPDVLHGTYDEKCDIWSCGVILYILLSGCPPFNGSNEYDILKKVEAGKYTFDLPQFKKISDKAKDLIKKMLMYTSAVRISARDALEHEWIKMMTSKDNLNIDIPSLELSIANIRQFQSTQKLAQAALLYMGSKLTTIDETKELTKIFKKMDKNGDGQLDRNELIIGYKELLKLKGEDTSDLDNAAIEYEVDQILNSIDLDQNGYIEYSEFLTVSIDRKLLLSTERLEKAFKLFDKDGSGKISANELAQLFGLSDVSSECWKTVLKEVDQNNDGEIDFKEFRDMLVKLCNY
Chain of Calcium-dependent protein kinase 1 (Plasmodium falciparum (isolate 3D7)) (P62344 whole entry, looked up): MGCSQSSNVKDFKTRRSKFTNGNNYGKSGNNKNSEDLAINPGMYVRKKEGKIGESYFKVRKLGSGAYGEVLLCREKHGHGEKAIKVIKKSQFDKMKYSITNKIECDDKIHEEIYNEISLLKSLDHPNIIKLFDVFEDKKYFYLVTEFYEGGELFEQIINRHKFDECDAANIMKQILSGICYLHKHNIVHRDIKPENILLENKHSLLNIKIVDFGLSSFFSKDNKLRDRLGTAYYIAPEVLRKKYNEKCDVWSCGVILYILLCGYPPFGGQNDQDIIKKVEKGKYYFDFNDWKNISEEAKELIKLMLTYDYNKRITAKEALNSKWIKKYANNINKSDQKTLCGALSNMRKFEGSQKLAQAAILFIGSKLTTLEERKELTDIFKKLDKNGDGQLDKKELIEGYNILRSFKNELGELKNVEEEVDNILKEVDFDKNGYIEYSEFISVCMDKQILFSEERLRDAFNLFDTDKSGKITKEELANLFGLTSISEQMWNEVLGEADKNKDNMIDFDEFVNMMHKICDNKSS
Chain of Plasmodium falciparum protein kinase 6 (PK6, PF3D7_1337100) (Q8IDW1 1-305): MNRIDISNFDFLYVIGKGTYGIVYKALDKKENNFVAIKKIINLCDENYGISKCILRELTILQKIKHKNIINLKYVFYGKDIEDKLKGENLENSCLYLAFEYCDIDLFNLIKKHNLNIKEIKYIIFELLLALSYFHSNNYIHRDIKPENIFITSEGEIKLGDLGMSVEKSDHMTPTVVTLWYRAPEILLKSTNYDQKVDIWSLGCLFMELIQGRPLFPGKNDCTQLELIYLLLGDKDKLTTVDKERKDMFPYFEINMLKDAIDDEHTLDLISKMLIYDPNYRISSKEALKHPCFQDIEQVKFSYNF

One may read the inhibition as the drop in the measured response relative to a control, in per cent. In the case of `CC1(C)N=C(N)N=C(N)N1OCc1nc(N)nc(Nc2ccccc2)n1`, the results for the growth inhibition in experiment [1] and in experiment [4] were -4% and 98% (active), respectively. The inhibition was 3% in experiment [2] and -2% in experiment [3]. In addition, the result in experiment [5], in experiment [6], in experiment [7] and in experiment [8] was inactive.
`CC[C@H](N=C(Nc1ccc(C#N)cc1O)Nc1cccc(Cl)c1Cl)c1ccccc1`: the growth inhibition in experiment [1] was 71% (active); in experiment [4], 91% (active). The inhibition in experiment [2] was -2%; in experiment [3], -1%. Also, the outcome in experiment [5], in experiment [6], in experiment [7] and in experiment [8] was inactive.
Consider `Cc1cc(N)nc2ccc(-c3ccc(CCN)cc3)cc12`, for which the values for the growth inhibition in experiment [1] and in experiment [4] were 48% and 101% (active), respectively. Also, the inhibition was 31% in experiment [2] and -4% in experiment [3]. For the same molecule, the outcome in experiment [5], in experiment [6], in experiment [7] and in experiment [8] was inactive.
In the case of `N#Cc1cccc(C(=O)Nc2cccc(-c3ccc(C(=O)NCCCN4CCOCC4)cc3)c2)c1`, the growth inhibition is 21% in experiment [1] and 96% (active) in experiment [4]. Further, the figures for the inhibition in experiment [2] and in experiment [3] were 21% and -8%, respectively. In addition, the outcome in experiment [5], in experiment [6], in experiment [7] and in experiment [8] was inactive.
As to `Cc1cc(NCCc2ccccc2)nc(/N=C(\N)Nc2cccc(Cl)c2)n1`, the growth inhibition in experiment [1] was 100% (active); in experiment [4], 101% (active). Also, the inhibition was 24% in experiment [2] and 4% in experiment [3]. In addition, the result in experiment [5], in experiment [6], in experiment [7] and in experiment [8] was inactive.
For `CCN(CC)c1nc(-c2ccccc2)cc(-c2ccccc2)c1C#N`, the growth inhibition in experiment [1] was 66% (active); in experiment [4] it was 100% (active). The inhibition in experiment [2] was -7%; in experiment [3], 2%. Also, the outcome in experiment [5], in experiment [6], in experiment [7] and in experiment [8] was inactive.
As for `Clc1ccc(OCc2ccccc2)c(-c2nc(-c3nc4ncc(Br)cc4[nH]3)cs2)c1`, the results for the growth inhibition in experiment [1] and in experiment [4] were 77% (active) and 101% (active), respectively. Further, the inhibition in experiment [2] was -7%; in experiment [3], -2%. The result in experiment [5], in experiment [6], in experiment [7] and in experiment [8] was inactive.
As to `Oc1ccc(-c2ccccc2)cc1CN1CCCCC1`, the results for the growth inhibition in experiment [1] and in experiment [4] were 70% (active) and 93% (active), respectively. Also, the values for the inhibition in experiment [2] and in experiment [3] were 3% and -1%, respectively. Also, the outcome in experiment [5], in experiment [6], in experiment [7] and in experiment [8] was inactive.
Regarding `Nc1ncc(-c2ccccc2)cc1-c1cccc2ncccc12`, the growth inhibition in experiment [1] was 99% (active); in experiment [4] it was 97% (active). Moreover, the inhibition in experiment [2] is 82% (active); in experiment [3], -2%. Further, the outcome in experiment [5], in experiment [6], in experiment [7] and in experiment [8] was inactive.
`CCCCCN1CCCN(Cc2cccc(NC(=O)c3cc4ccccc4s3)c2)CC1`: the growth inhibition was 30% in experiment [1] and 99% (active) in experiment [4]. Further, the inhibition in experiment [2] was 29%; in experiment [3], 6%. For the same molecule, the result in experiment [5], in experiment [6], in experiment [7] and in experiment [8] was inactive.
`Cc1c[nH]c2ccc(/C=C/C(=O)NC3CCC(CCN4CCc5ccc(C#N)cc5CC4)CC3)cc12` (stereo not given): the growth inhibition is 91% (active) in experiment [1] and 101% (active) in experiment [4]. Further, the inhibition was 9% in experiment [2] and 0% in experiment [3]. Besides, the result in experiment [5], in experiment [6], in experiment [7] and in experiment [8] was inactive.
On to `N#Cc1cccc(-c2cccc(C(=O)NC3CCC(CCN4CCc5ccc(C#N)cc5CC4)CC3)c2)c1` (stereo not given), for which the results for the growth inhibition in experiment [1] and in experiment [4] were 57% (active) and 99% (active), respectively. Besides, the inhibition in experiment [2] is 31%; in experiment [3], -6%. Besides, the outcome in experiment [5], in experiment [6], in experiment [7] and in experiment [8] was inactive.
As for `N#Cc1ccc(N(CCOc2ccc(Cl)c(F)c2)Cc2ccccc2C(F)(F)F)cc1C(F)(F)F`, the figures for the growth inhibition in experiment [1] and in experiment [4] were 43% and 101% (active), respectively. The inhibition was 17% in experiment [2] and -2% in experiment [3]. The outcome in experiment [5], in experiment [6], in experiment [7] and in experiment [8] was inactive.
`C=CCOC(=O)N1CCC(CNCc2ccc(-c3cccc(-c4nc5ccccc5[nH]4)c3)cc2)C1` (stereo not given): the growth inhibition in experiment [1] is 50% (active); in experiment [4] it was 100% (active). The inhibition in experiment [2] is 39%; in experiment [3], 2%. Also, the outcome in experiment [5], in experiment [6], in experiment [7] and in experiment [8] was inactive.
Take `CN(C)Cc1cccc(-c2ccc(NC(=O)c3ccc4c(=O)n(Cc5ccoc5)cnc4c3)cc2)c1`: the growth inhibition in experiment [1] was 9%; in experiment [4], 98% (active). For the same molecule, the figures for the inhibition in experiment [2] and in experiment [3] were 54% (active) and 3%, respectively. The outcome in experiment [5], in experiment [6], in experiment [7] and in experiment [8] was inactive.
Consider `COc1ccc2c(NN=Cc3ccccc3Cl)cc(C)nc2c1`, for which the figures for the growth inhibition in experiment [1] and in experiment [4] were 99% (active) and 101% (active), respectively. For the same molecule, the inhibition in experiment [2] was 5%; in experiment [3] it was 2%. Moreover, the result in experiment [5], in experiment [6], in experiment [7] and in experiment [8] was inactive.
For `N#Cc1cccc(Nc2nccc(NCC(O)c3ccc(C(F)(F)F)cc3)n2)c1` (stereo not given), the figures for the growth inhibition in experiment [1] and in experiment [4] were 98% (active) and 102% (active), respectively. In addition, the inhibition in experiment [2] was 23%; in experiment [3] it was 4%. For the same molecule, the result in experiment [5], in experiment [6], in experiment [7] and in experiment [8] was inactive.
Take `Cc1c(NC(=O)COc2ccc(Cl)cc2C(=O)c2cc(F)cc(C(F)(F)F)c2)ccc2ncsc12`: the values for the growth inhibition in experiment [1] and in experiment [4] were 18% and 86% (active), respectively. Further, the inhibition in experiment [2] and in experiment [3] was -2% in each case. Also, the result in experiment [5], in experiment [6], in experiment [7] and in experiment [8] was inactive.
Consider `CN1CCN(c2nc(NCCc3ccc(O)cc3)nc(NCc3ccccc3-c3ccc(C(F)(F)F)cc3)n2)CC1`, for which the growth inhibition is 82% (active) in experiment [1] and 90% (active) in experiment [4]. Besides, the inhibition in experiment [2] is 35%; in experiment [3] it was 6%. The result in experiment [5], in experiment [6], in experiment [7] and in experiment [8] was inactive.
For `Fc1ccc(Nc2ccnc3cc(-c4cccc(CNCCN5CCOCC5)c4)ccc23)c(Cl)c1`, the growth inhibition in experiment [1] was 99% (active); in experiment [4], 100% (active). Further, the inhibition in experiment [2] was 26%; in experiment [3], -1%. Besides, the outcome in experiment [5], in experiment [6], in experiment [7] and in experiment [8] was inactive.
